In PubChem BioAssay (NCI):
The panel holds about 83,000 compounds, 20% with a hit somewhere; the sample as a whole holds those more often.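 Note: values are percent growth. 100 is the growth of untreated cells, values between 100 and 0 indicate rising inhibition; between -100 and 0 indicates cell death.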 Unmarked numbers belong to inactive results. Calls of active or inactive are those of the source. The calls were made as follows: active = growth percent below 10; inactive = the rest.

tested on: PC-3 prostate; assay: NCI-60 one-dose screen, 48 h (100 = growth as untreated, 0 = no growth, -100 = all killed); conditions: 10 µM unless noted

SMILES | growth
CCN(CC)S(=O)(=O)c1ccc(-c2nc(C(Cl)Cl)nc3cc(-c4ccc(F)cc4)nn23)cc1 | 18.6%
C/C(=N/N)c1nnn(-c2ccc(Br)cc2)c1C | 95.8%
CC1=C(C)C(=O)C(Nc2cccc(C)c2)=C(Br)C1=O | 78.5%
Cc1ccc(C(=O)Nc2ccc(CNCCN3CCNCC3)c(C(F)(F)F)c2)cc1C#Cc1cnc2cccnn12 | 23.8%

tested on: SK-MEL-5 melanoma; assay: as above; conditions: 10 µM unless noted

SMILES | growth
C#C[C@]1(O)CC[C@H]2[C@@H]3CC=C4c5sc(Nc6cc(C)cc(C)c6)nc5CC[C@]4(C)[C@H]3CC[C@@]21C | -42.5% (active)
CCCC[n+]1ccc(SCC(=O)n2ccc3ccccc32)c2ccccc21 | 85.8%
CC(C)(C)c1cc(NC(=O)Nc2ccc(-c3cn4c5c(sc4n3)CCc3cn(CCCN4CCCCC4)cc3-5)cc2)no1 | -51.9% (active)
CCCCCCNC(=O)Oc1ccc(/C(=C(/C)c2ccc(OC)cc2)c2ccc(OCCN3CCCCCC3)cc2)cc1 | 61.2%
Cn1cc(-c2cc3ncnc(Nc4ccc(CC(=O)Nc5nc(C(C)(C)C)cs5)cc4)c3s2)cn1 | 53%
O=C(CCCCCC/C=C\c1csc(Br)n1)NO | 97.1%
COc1ccc(C(=O)c2c(N)c(C#N)cn2-c2ccc(Cl)cc2Cl)cc1 | 98.7%
Cc1ccc2c(n1)C(=O)C(Cl)=C(Nc1cccc(C(F)(F)F)c1)C2=O | 96.9%
O=C1[C@H]2Cc3c([nH]c4ccccc34)[C@H](c3ccc(Cl)cc3)N2C(=O)CN1C1CCN(CC2CCCCC2)CC1 | 37.8%
